Our source for the outcome and AC50 values is PubChem BioAssay (EPA / NIEHS).

A short description of experiment [1]: ATG_CRE_CIS: Attagene CIS-FACTORIAL HepG2 Assay for human cAMP Responsive Element (CRE) binding protein 3 (AID 2282926). The settings on record: HepG2 CRE cis-reporter, Attagene multiplexed mRNA; actives raise or lower the signal. A digest of the protocol:
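We dosed HepG2 cells bearing multiple cis-promoter reporter units for 24 h and measured reporter mRNA by RT-PCR with capillary electrophoresis detection. Bidirectional concentration-response fitting used DMSO as negative control.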

Experiment [2] has as its target CCAAT/enhancer-binding protein beta (Homo sapiens) (UniProt P17676). Nature of the experiment: ATG_C_EBP_CIS: Attagene CIS-FACTORIAL HepG2 Assay for human CCAAT/Enhancer Binding Protein (C/EBP) beta (AID 2282927). The settings on record: HepG2 Attagene cis-factorial transcription factor reporter; actives raise or lower the signal. A digest of the protocol: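 Chemical-treated HepG2 cells (24 h) bearing cis-regulated reporter constructs were processed for total RNA, then reverse transcription, PCR amplification, fluorescent primer extension and fragment analysis; gain- and loss-of-signal were fitted against DMSO.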

The nature of experiment [3]: ATG_CMV_CIS: Attagene CIS-FACTORIAL HepG2 Assay for human CMV (Internal Marker) (AID 2282928).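 Note: endpoint acts as a background internal control marker rather than a target.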 The following applies: HepG2 CMV promoter reporter, transcription factor profiling; actives raise or lower the signal. A digest of the protocol: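 HepG2 cells transiently transfected with multiple cis-regulated reporter units; 24 h compound exposure. Reporter mRNA quantified by RT-PCR, 6-FAM primer-extension labeling, HpaI digestion and capillary electrophoresis; bidirectional fitting against DMSO baseline.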

Experiment [4] in a line: ATG_DR4_LXR_CIS: Attagene CIS-FACTORIAL HepG2 Assay for human Liver X Receptor (LXR), DR4 submotif (AID 2282929). The following applies: HepG2 Attagene DR4 cis-reporter, mRNA transcription; actives raise or lower the signal. A digest of the protocol: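 Total RNA from 24 h-treated, MRTU-transfected HepG2 cells underwent reverse transcription, PCR, fluorescent primer extension and restriction digestion before capillary electrophoresis. Both increases and decreases in reporter signal were fitted against DMSO.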

Experiment [5] addresses Aryl hydrocarbon receptor (Homo sapiens) (UniProt P35869). Nature of the experiment: ATG_Ahr_CIS: Attagene CIS-FACTORIAL HepG2 Assay for human Aryl Hydrocarbon Receptor (Ahr) (AID 2282930). The settings on record: HepG2 AhR cis-factorial reporter transcription; actives raise or lower the signal. In a few lines:
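Following 24 h of chemical dosing, transfected HepG2 liver cells with cis-driven reporter units were lysed for RNA; reporter mRNA was quantified via RT-PCR and capillary electrophoresis, and responses fitted bidirectionally from DMSO.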

Experiment [6] is described as follows: ATG_AP_1_CIS: Attagene CIS-FACTORIAL HepG2 Assay for human Activator Protein 1 (AP-1) (AID 2282931). The settings on record: HepG2 Attagene cis-factorial AP-1 reporter mRNA; actives raise or lower the signal. A digest of the protocol:
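HepG2, transient cis-reporter transfection; 24 h; readout RT-PCR/CE fluorescence; DMSO baseline, gain and loss fitted.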

Experiment [7] can be described thus: ATG_AP_2_CIS: Attagene CIS-FACTORIAL HepG2 Assay for human Activator Protein 2 (AP-2) (AID 2282932). The settings on record: HepG2 AP-2 cis-reporter, Attagene transcription factor profiling; actives raise or lower the signal. A digest of the protocol: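 Bidirectional curve fitting against DMSO was applied to reporter mRNA signals from HepG2 cells 24 h after dosing. Cis-promoter reporter units, transiently transfected, were read by RT-PCR plus capillary electrophoresis.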

A short description of experiment [8]: ATG_BRE_CIS: Attagene CIS-FACTORIAL HepG2 Assay for human Bone Morphogenetic Protein (BMP) Response Element (BRE) (AID 2282933). The settings on record: HepG2 BMP response element reporter, Attagene transcription factor profiling; actives raise or lower the signal. In a few lines: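 Multiplexed cis-reporter assay, HepG2, 24 h exposure. mRNA from reporter units quantified via RT-PCR/CE; DMSO baseline; bidirectional curve fit.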

For experiment [9], the target named is Transcription factor E2F1 (Homo sapiens) (UniProt Q01094). Put plainly: ATG_E2F_CIS: Attagene CIS-FACTORIAL HepG2 Assay for human E2F Transcription Factor 1 (AID 2282935). The settings on record: HepG2 Attagene cis-reporter, E2F reporter RNA transcripts; actives raise or lower the signal. In a few lines: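 Multiplexed cis-reporter assay: HepG2, transient transfection, 24 h dosing, mRNA quantitation by labeled RT-PCR and CE.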

The nature of experiment [10]: ATG_E_Box_CIS: Attagene CIS-FACTORIAL HepG2 Assay for human Enhancer Box (E-box) (AID 2282936). The following applies: HepG2 E-box cis-reporter transcription, actives raise or lower the signal. In a few lines: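 Multiplexed CIS reporter system in transiently transfected HepG2 cells measures native transcription factor activity. Reporter RNA after 24 h exposure is profiled by RT-PCR-capillary electrophoresis.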

Experiment [11] in a line: ATG_M_61_CIS: Attagene CIS-FACTORIAL HepG2 Assay for M61 Transcription Factor (Internal Marker) (AID 2282937). The following applies: HepG2 Attagene CIS-FACTORIAL M61 internal marker reporter; actives raise or lower the signal. A digest of the protocol: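 Transfect HepG2 with MRTUs; dose 24 h; isolate RNA; reverse-transcribe with DNase I treatment; PCR-amplify, FAM-label and cut with HpaI for 2 h at 37 C; resolve by CE. Bidirectional fitting against DMSO.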

A short description of experiment [12]: ATG_EGR_CIS: Attagene CIS-FACTORIAL HepG2 Assay for human Early Growth Response 1 (EGR1) (AID 2282938). The settings on record: HepG2 Attagene CIS-FACTORIAL EGR reporter mRNA; actives raise or lower the signal. In a few lines:
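After a 24 h treatment of transiently transfected HepG2 cells, total RNA was reverse-transcribed and reporter sequences PCR-amplified, labelled and run on capillary electrophoresis. Reporters sit under cis-regulatory promoters sensing endogenous factors.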

Experiment [13] has as its target Retinoic acid receptor alpha (Homo sapiens) (UniProt P10276). Nature of the experiment: ATG_DR5_RAR_CIS: Attagene CIS-FACTORIAL HepG2 Assay for human Retinoic Acid Receptor Alpha (RARE), DR5 submotif (AID 2282934).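 For AC50: reporter responds to endogenous RAR alpha beta and gamma in HepG2 not RARA alone.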 The following applies: HepG2 Attagene cis-factorial RARE DR5 reporter, mRNA; actives raise or lower the signal. In a few lines: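 Transfected HepG2 reporter cells are exposed to chemicals for 24 h. Then RNA is extracted and the DR5 element reporter transcript is measured by RT-PCR and capillary electrophoresis, with bidirectional curve fitting relative to DMSO.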

Calls of active or inactive are those of the source. Rule for the calls: active = hit-call score of the fitted dose curve at least 0.9, where 1 is the maximum; inactive = score below 0.9.

Chain of Retinoic acid receptor alpha (Homo sapiens) (P10276 whole entry, looked up): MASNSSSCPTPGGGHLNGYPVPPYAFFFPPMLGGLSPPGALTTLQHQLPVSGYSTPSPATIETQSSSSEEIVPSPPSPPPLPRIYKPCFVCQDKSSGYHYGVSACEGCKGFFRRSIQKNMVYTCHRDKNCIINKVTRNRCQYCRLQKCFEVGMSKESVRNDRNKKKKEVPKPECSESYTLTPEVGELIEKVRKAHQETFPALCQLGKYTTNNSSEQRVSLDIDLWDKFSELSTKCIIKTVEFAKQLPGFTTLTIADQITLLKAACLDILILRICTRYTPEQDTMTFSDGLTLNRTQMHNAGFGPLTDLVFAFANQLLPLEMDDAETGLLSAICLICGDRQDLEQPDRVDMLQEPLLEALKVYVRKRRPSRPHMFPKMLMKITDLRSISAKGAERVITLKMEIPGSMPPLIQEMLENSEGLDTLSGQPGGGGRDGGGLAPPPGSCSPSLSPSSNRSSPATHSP
Chain of Aryl hydrocarbon receptor (Homo sapiens) (P35869 whole entry, looked up): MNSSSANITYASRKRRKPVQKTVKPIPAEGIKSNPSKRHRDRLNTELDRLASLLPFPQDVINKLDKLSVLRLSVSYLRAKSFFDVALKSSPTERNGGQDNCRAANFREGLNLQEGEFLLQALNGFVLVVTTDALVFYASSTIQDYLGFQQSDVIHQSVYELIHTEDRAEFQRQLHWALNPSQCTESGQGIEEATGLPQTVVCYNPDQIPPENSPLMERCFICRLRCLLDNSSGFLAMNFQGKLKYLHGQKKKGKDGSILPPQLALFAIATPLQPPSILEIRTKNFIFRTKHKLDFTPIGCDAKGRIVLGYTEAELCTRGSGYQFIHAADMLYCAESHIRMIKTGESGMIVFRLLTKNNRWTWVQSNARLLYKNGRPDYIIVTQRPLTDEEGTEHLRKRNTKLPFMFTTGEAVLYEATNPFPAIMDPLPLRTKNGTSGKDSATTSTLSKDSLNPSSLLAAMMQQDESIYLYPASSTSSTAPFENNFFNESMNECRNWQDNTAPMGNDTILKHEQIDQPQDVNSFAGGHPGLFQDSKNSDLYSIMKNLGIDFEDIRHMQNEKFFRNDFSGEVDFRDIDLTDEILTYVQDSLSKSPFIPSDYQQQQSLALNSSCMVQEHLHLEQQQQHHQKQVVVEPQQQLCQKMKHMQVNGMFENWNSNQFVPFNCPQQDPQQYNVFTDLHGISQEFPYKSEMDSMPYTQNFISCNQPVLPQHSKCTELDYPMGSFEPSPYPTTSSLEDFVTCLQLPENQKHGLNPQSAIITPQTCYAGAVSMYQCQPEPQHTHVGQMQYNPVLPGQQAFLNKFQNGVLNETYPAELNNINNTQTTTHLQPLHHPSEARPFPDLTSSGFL
Chain of Transcription factor E2F1 (Homo sapiens) (Q01094 whole entry, looked up): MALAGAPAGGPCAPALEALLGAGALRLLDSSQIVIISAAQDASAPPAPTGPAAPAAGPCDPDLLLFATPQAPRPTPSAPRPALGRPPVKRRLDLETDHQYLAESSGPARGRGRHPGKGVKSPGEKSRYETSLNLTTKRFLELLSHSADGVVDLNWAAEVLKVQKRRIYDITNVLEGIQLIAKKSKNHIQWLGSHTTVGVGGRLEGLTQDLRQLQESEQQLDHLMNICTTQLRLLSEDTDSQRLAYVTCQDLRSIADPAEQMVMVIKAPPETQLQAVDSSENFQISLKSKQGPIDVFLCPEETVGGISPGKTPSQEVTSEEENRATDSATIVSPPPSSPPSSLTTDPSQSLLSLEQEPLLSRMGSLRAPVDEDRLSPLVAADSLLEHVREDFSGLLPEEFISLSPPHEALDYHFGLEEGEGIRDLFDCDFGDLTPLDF
Chain of CCAAT/enhancer-binding protein beta (Homo sapiens) (P17676 whole entry, looked up, the tested form may be a part): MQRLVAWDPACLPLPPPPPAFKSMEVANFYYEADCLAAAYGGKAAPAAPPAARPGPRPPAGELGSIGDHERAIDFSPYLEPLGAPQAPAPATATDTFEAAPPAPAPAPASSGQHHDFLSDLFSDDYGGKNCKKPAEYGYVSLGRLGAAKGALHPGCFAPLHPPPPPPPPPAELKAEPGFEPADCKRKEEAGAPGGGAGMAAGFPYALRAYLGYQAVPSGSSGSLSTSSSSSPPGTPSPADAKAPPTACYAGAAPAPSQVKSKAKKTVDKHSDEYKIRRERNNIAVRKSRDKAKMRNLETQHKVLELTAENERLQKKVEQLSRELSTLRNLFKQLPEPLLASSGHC

For the compound `CC1(C)COP(Oc2ccccc2)OC1`, the compound was called inactive in experiment [1], in experiment [2], in [3], in [4], in experiment [5] and in experiment [6]. For the same compound, the call in experiment [7], in experiment [8], in experiment [9], in experiment [10], in experiment [11] and in [12] was inactive.
Broadly, the AC50 is the concentration at which the activity in the assay is half-maximal. With `c1csc(-c2ccc(-c3cccs3)s2)c1`, the outcome in [1], in experiment [2], in experiment [3], in experiment [7], in [8] and in experiment [9] was inactive. Moreover, the outcome in experiment [10] and in experiment [11] was inactive. The AC50 in [4] is 2.08 µM (active); in experiment [5] it was 0.739 µM (active); in [6] it was 8.14 µM (active); in experiment [12], 3.02 µM (active).
With `Brc1c(Br)c(Br)c(Oc2c(Br)c(Br)c(Br)c(Br)c2Br)c(Br)c1Br`, the compound was classed as inactive in experiment [1], in [2], in experiment [3], in [4], in [5] and in experiment [6]. Moreover, the outcome in experiment [7], in experiment [8], in experiment [9], in experiment [10], in experiment [11] and in experiment [12] was inactive.
With `CCCCN(CCCC)C(=S)[S-].CCCCN(CCCC)C(=S)[S-].[Ni+2]`, the result in experiment [1], in [2], in [3], in experiment [4], in [5] and in experiment [6] was inactive. Besides, the compound was called inactive in [7], in [8], in experiment [13], in experiment [11] and in experiment [12].
In the case of `CC(C)(C)c1cc([N+](=O)[O-])cc(C(C)(C)C)c1O`, the compound was called inactive in experiment [1], in experiment [2], in experiment [4], in [5], in experiment [9] and in [10]. Also, the compound was classed as inactive in experiment [11] and in experiment [12]. For the same compound, the AC50 was 1.77 µM (active) in experiment [3], 0.948 µM (active) in [6], 16.3 µM (active) in experiment [7] and 2.01 µM (active) in experiment [8].
Turning to `O=[N+]([O-])c1ccc(Cl)c([N+](=O)[O-])c1`, the call in experiment [1], in experiment [2], in experiment [3], in [5], in experiment [6] and in experiment [8] was inactive. The result in experiment [9] and in [11] was inactive. The AC50 was 5.36 µM (active) in [4], 6.06 µM (active) in experiment [7], 6.14 µM (active) in experiment [10] and 6.18 µM (active) in [12].
As for `C=CC(Cl)CCl` (centres undefined), the outcome in experiment [1], in experiment [2], in experiment [3], in experiment [4], in experiment [5] and in experiment [6] was inactive. Also, the compound was classed as inactive in experiment [7], in experiment [8], in experiment [9], in experiment [11] and in [12].
As to `O=C(CBr)c1ccc(O)cc1`, the call in [1], in [2], in experiment [3], in experiment [4], in experiment [5] and in experiment [7] was inactive. Also, the call in experiment [8], in [9], in [10], in experiment [11] and in experiment [12] was inactive.
Consider `CC(C)C(C)(N)C#N` (centres undefined), for which the compound was classed as inactive in experiment [1], in experiment [2], in [3], in experiment [4], in experiment [5] and in experiment [7]. The outcome in experiment [8], in [9], in experiment [10], in experiment [11] and in experiment [12] was inactive. Besides, in experiment [13], the AC50 was 46.9 µM (active).
For the compound `OCCCCO`, the compound was called inactive in [1], in experiment [2], in experiment [3], in [4], in experiment [5] and in experiment [7]. For the same compound, the outcome in experiment [8], in experiment [13], in experiment [9], in [10], in experiment [11] and in [12] was inactive.
Consider `CCOCn1c(-c2ccc(Cl)cc2)c(C#N)c(Br)c1C(F)(F)F`, for which the concentration at half-maximal activity (AC50) in [1] was 1.2 µM (active); in experiment [4], 8.63 µM (active); in [5], 170 µM (active); in [7] it was 3.76 µM (active); in experiment [8], 1.1 µM (active); in experiment [13] it was 0.518 µM (active). Moreover, the half-maximal activity concentration (AC50) in experiment [12] is 1.83 µM (active). In addition, the outcome in experiment [2], in experiment [3], in experiment [9], in experiment [10] and in [11] was inactive.
